Bioassay records as filed in PubChem.
The list is not random: actives were taken first. Their share in the collection is about 6.3%.
Abs 340nm = compound light absorbance at 340 nm, profiling panel, artefact control, biochemical, MLSMR library, data from PS, PMK, MK assays; compound absorbance at 340 nm, fold over control; fold change at 10 µM; 65,000 tested, under 10 active; AID 708, 2007;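 active = at 10 µM dose, initial 340 nm absorbance at least 2 fold that of control wells; inactive = change under 2 fold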;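 note: initial absorbance extrapolated from kinetic A340 decline of NADH oxidation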
Spn DPM-DC inh = S. pneumoniae DPM-DC inhibitors, primary screen, biochemical, PK/LDH-coupled NADH fluorescence; diphosphomevalonate decarboxylase (Streptococcus pneumoniae D39); purified DPM-DC; calls only at 10 µM; hit rate 0.49% among 65,000;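 active = the 320 compounds with the highest percent inhibition in the single-dose primary screen, excluding strongly autofluorescent ones, cut at about 32% in these data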;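 note: kinetic rate of NADH fluorescence loss reporting ADP formed by the decarboxylase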
NADH enzymes = inhibitors of PK/LDH coupling enzymes, profiling panel, artefact control, biochemical, MLSMR library; coupled PK/LDH NADH assays, four targets; AID 774, 2007; IC50, µM (highest dose often 10 µM), for inactives: at the highest dose inhibition; hit rate 0.02% among 65,000;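 active = single-dose screening hits from any of four coupled enzyme assays that gave an IC50 when retested across doses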;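 note: the DPM-DC format reads NADH fluorescence rather than 340 nm absorbance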
Autofluor 339 = intrinsic fluorescence of library compounds, ex339/em460 – biochemical, MLSMR library, data from DPM-DC assay, artefact control, profiling panel | compound autofluorescence, ex339/em460 nm, NADH buffer; active compounds read high; 1 = no-compound wells, NADH background | fluorescence fold increase at 10 µM | hit rate 5.5% among 65,000 | AID 709, 2007;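 active = at 10 µM, mean starting fluorescence two-fold or more over control wells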;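 note: signal is the first read of a kinetic run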
PMK inhibit = S. pneumoniae PMK inhibitors, primary screen, biochemical, mevalonate pathway, pilot trial included; phosphomevalonate kinase (Streptococcus pneumoniae D39); purified PMK, PK/LDH-coupled NADH absorbance 340 nm; inhibition, % at 10 µM; hit rate 0.49% among 65,000; AID 539, 2006;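 active = top-ranked compounds by inhibition in the single 10 µM screen, taking a fixed number of the strongest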;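 note: 0% = full reaction with DMSO carrier and 100% = background rate without enzyme reaction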
MK inhibit = S. pneumoniae MK inhibitors, primary screen, biochemical, PK/LDH-coupled NADH absorbance; purified MK, PK/LDH-coupled NADH absorbance 340 nm; inhibition, % at 10 µM; hit rate 0.48% among 65,000;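 active = ranked among the strongest by inhibition in the single 10 µM screen, a fixed top-ranked set picked for dose follow-up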
The depositor's hits bear a star; i = inactive; . = not tested or not shown; + = active, no number.

SMILES	Abs 340nm	Spn DPM-DC inh	NADH enzymes	Autofluor 339	PMK inhibit	MK inhibit
COc1ccc(-c2cc(C(F)(F)F)n3nc(C(=O)N4CCCC4)cc3n2)cc1	1.11	.	8.0%	2.2*	12.0	3.0
Cc1ccc(/C(O)=C2\C(=O)C(=O)N(CCCN(C)C)C2c2ccccn2)cc1 (stereo not given)	1.01	i	3.0%	1.02	9.0	12.0
O=C(NCC1CCCO1)C1CCN(S(=O)(=O)N2CCCC2)CC1 (stereo not given)	1	i	7.0%	1.01	21.0	0.0
COc1ccc(CCN(Cc2cc3cc(C)ccc3[nH]c2=O)C(=O)N2CCCC2)cc1OC	1	i	4.0%	1.25	6.0	5.0
CCc1ccccc1N(CC(=O)NCc1ccco1)C(=O)c1snc(C(N)=O)c1N	1.11	.	6.0%	3.27*	5.0	6.0
CCOC(=O)Nc1ccc2c(c1)Sc1ccccc1N2C(=O)CCN1CCOCC1	0.98	i	8.0%	1.09	19.0	4.0
COc1cc(NC(=O)CCn2c(=O)[nH]c3ccsc3c2=O)cc(OC)c1	0.97	i	4.0%	1.16	8.0	3.0
COc1ccccc1-n1c(N)c(C(=O)NCC2CCCO2)c2nc3ccccc3nc21 (stereo not given)	0.89	.	11.0%	2.36*	15.0	7.0
CCCc1c(CC)c(=N)c2ccccc2n1C	1.12	.	6.0%	3.45*	3.0	8.0
Cc1[nH]c2ccc(Br)cc2c(=O)c1CN1CCCCC1	1.07	i	4.0%	1.07	8.0	4.0
CNc1oc(-c2ccccc2Cl)nc1C#N	1.05	i	9.0%	1.52	9.0	0.0
CCN1CCCC1CNC(=O)c1cc(NC(C)=O)c(N(C)C)cc1OC (stereo not given)	1.01	i	8.0%	1.1	14.0	9.0
CC(C)CCOc1ccc(Cl)cc1CN1CCOCC1	0.99	i	2.0%	1.08	5.0	0.0
Nc1nc(-c2cccs2)c(NC(=O)c2ccccc2)s1	1.04	i	6.0%	1.05	12.0	5.0
Cc1ccc(S(=O)(=O)c2cc3c(=O)n4ccccc4nc3n(C)c2=N)cc1	0.99	i	13.0%	1.95	9.0	12.0
O=C(C1CCCN(S(=O)(=O)c2ccc(F)cc2)C1)N(Cc1cccs1)C1CC1 (stereo not given)	1.02	i	5.0%	1.01	0.0	5.0
Cn1c2ccccc2c2ncn(Cc3ccco3)c(=O)c21	1.05	i	11.0%	2.92*	10.0	8.0
NC(=O)c1nn(-c2ccccc2)nc1N	1.12	.	2.0%	3.9*	3.0	0.0
O=C(CC1Nc2ccccc2NC1=O)NC1CCCCC1 (stereo not given)	1.04	i	16.0%	2.05*	15.0	6.0
CNc1oc(-c2ccco2)nc1C#N	1.03	.	16.0%	3.95*	16.0	15.0
O=c1nc(-c2ccccc2)c2ccccc2[nH]1	1.07	i	15.0%	2.7*	11.0	10.0
Cc1ccc(-n2nc(C(=O)N3CCN(C)CC3)c3c4ccccc4n(C)c3c2=O)cc1	0.99	i	4.0%	1.23	10.0	2.0
CC(=O)NC(C)C(=O)OCc1ccc(Cl)cc1Cl (stereo not given)	0.99	i	2.0%	1.03	8.0	0.0
CCN(CC)S(=O)(=O)c1cccc(C(=O)OCc2cc(=O)n3nc(C)sc3n2)c1	1	i	4.0%	1.04	10.0	1.0
O=C(CSc1nnc(-c2ccccc2O)o1)Oc1ccc(OCc2ccccc2)cc1	1.05	.	2.0%	3.97*	2.0	2.0
SMILES	Abs 340nm	Spn DPM-DC inh	NADH enzymes	Autofluor 339	PMK inhibit	MK inhibit
COc1cccc(CN2CCN(C(=O)c3cccc(F)c3)CC2)c1	1.05	i	17.0%	1.04	0.0	51.0*
Cc1cc(-c2cc(-c3ccc(Cl)cc3)nc(N)c2C#N)co1	1	.	11.0%	2.29*	4.0	17.0
COc1ccc(CNC(=O)C(C)N(Cc2ccco2)C(=O)c2snc(C(N)=O)c2N)cc1 (stereo not given)	1.01	i	13.0%	2.24*	13.0	12.0
CCOc1cc2c(cc1OCC)C(c1cc(OC)c(O)c(OC)c1)NCC2 (stereo not given)	0.99	i	7.0%	1.16	17.0	4.0
Cc1cc(-c2cccs2)n[nH]1	1.05	i	1.0%	1.07	0.0	0.0
O=C(c1ccccc1)c1ccc2nc(N3CCN(C(=O)c4ccco4)CC3)c3nncn3c2c1	1.1	i	5.0%	1.16	2.0	7.0
CCOC(=O)c1cc2c(=O)n3cccc(C)c3nc2n(Cc2ccco2)c1=NC(=O)c1cccnc1	0.99	i	8.0%	2.17*	11.0	4.0
Cc1cc2c(=O)n(CC(=O)NCC(=O)N3CCN(Cc4ccccc4)CC3)cnc2s1	1	i	2.0%	1.11	5.0	0.0
O=C(NCc1cccs1)C1CCCN(S(=O)(=O)c2cccs2)C1 (stereo not given)	1	i	2.0%	1.17	7.0	0.0
C(=C\c1ccccc1)/CSc1nnc(-c2cccnc2)o1	1.02	i	0.0%	1.1	0.0	0.0
CN(C)c1oc(-c2ccc(OCc3ccccc3)cc2)nc1C#N	1.05	.	12.0%	3.88*	14.0	10.0
Cc1cc(C(=O)NCC2CCCO2)n(-c2ccccc2)n1 (stereo not given)	1.05	i	11.0%	1.08	20.0	13.0
Cc1cc(CN2CCOCC2)c(O)c(C2(C)CCCCC2)c1	1.02	i	1.0%	1.07	0.0	4.0
CCOc1nc(-c2ccccc2)ccc1-c1noc(-c2ccncc2)n1	1.02	.	8.0%	3.28*	15.0	0.0
CCOC(=O)Cc1c(C)nc2cc(-c3ccc(C)cc3)[nH]n2c1=O	1.07	i	5.0%	1.88	4.0	1.0
CCOc1ccc(C2CC(c3ccc(F)cc3)n3ncnc3N2)cc1 (stereo not given)	1.03	i	6.0%	1.13	11.0	7.0
CCOC(=O)c1cc2c(=O)n3ccccc3nc2n(CC(C)C)c1=NC(=O)c1ccco1	1.04	.	3.0%	2.47*	0.0	9.0
CCS(=O)(=O)N1Cc2ccccc2CC1C(=O)N1CCN(c2cccc(C)c2C)CC1 (stereo not given)	1.02	i	5.0%	1.1	7.0	9.0
Cc1ccc(S(=O)(=O)c2c(N)n(CC3CCOC3)c3nc4ccccc4nc23)cc1 (stereo not given)	1.08	.	9.0%	2.09*	15.0	2.0
CCCn1c(SCC#N)nc2c(c1=O)C1(CCCC1)Cc1ccccc1-2	1.06	i	3.0%	1.04	9.0	0.0
Cn1nc(-c2ccc(Cl)cc2)c2cc(C(=O)NCCCN3CCOCC3)sc21	1.1	.	8.0%	2.1*	10.0	6.0
